# Measurements: ChEMBL document CHEMBL4513216, “Probing the Open Global Health Chemical Diversity Library for Multistage-Active Starting Points for Next-Generation Antimalarials” (ACS Infect Dis, 2020)
# Screen size: about 69,000 compounds; about 8,600 (12%) showed an effect of 50% or more. This excerpt belongs to a sample that is enriched for strong results.
# System: Plasmodium berghei
# Experiment: Screen against P. berghei liver stage (PbLuc), transformed with Luciferase, at 10uM
# Type: functional, HepG2
# Details: tested at 10 uM
row,Compound,INHIBITION [%]
1,Fc1cnc(N2CCCC3(CCN(Cc4nccs4)C3)C2)nc1 (stereo not drawn),55.5
2,COc1ccccc1OCCCN1C(=O)CCNC1=O,-88.2
3,CNC(=O)c1cc2c(nc1N(C)C)CCN(S(=O)(=O)N(C)C)CC2,44.8
4,O[C@@H]1CC(CNCc2ccc(Cl)cc2)(COc2cccnc2)C[C@@H]1O (stereo partly drawn),-26.2
5,CCn1nc(C)c2nnn(CC(=O)Nc3ccccc3F)c(=O)c21,40.8
6,Cc1cs/c(=N\C(=O)Cn2nc(N3CCSCC3)ccc2=O)[nH]1,10.1
7,CCOC(=O)C1(O)CCN(C(=O)Nc2ccc(CC)cc2)CC1,-62.8
8,COCCn1cncc1CN1CCCC(C(=O)Cc2ccccc2)C1 (stereo not drawn),20.5
9,COc1ncccc1C(=O)NCCn1nc(C)ccc1=O,3.68
10,Cc1ccc(S(=O)(=O)N2C[C@H](C3CC3)[C@@H](N)C2)cc1F,22.5
11,Oc1nc(C2CCN(Cc3ccccn3)CC2)cc2ccccc12,-13.2
12,CCc1ncc2c(n1)CN(Cc1nc(-c3cccnc3)no1)CC2,-10.6
13,O=C(O)c1ccc(S(=O)(=O)Nc2cnn(CC(F)(F)F)c2)cc1,72.8
14,CCN1CCCC(c2cc(Nc3cnccn3)nc(C)n2)C1 (stereo not drawn),-2.11
15,CCc1nc(C2CCCN2C(=O)CCc2c(C)noc2Cl)no1 (stereo not drawn),1.78
16,CN1[C@@H](c2ccccc2)[C@@H](C(=O)NCc2ccccn2)C[C@@]1(C)C(=O)O,60.1
17,Cc1ccnc(C2CCN(S(=O)(=O)c3cn(C)cn3)CC2)n1,-10.5
18,O=C(NCC1CCCO1)c1csc(Cc2ccccc2)n1 (stereo not drawn),-87.7
19,O=C(COC1CCCC1)NCc1ccc(O)c(F)c1,-16.4
20,CC1(c2ncc(CN3CCN(c4ncccn4)CC3)cn2)CCCCO1 (stereo not drawn),23.15
21,Cn1nc2c(cc1=O)CN(Cc1coc(-c3ccc(F)cc3)n1)CC2,-0.113
22,CN1CCCC1CNC(=O)CCCOc1ccc(I)cc1 (stereo not drawn),18.625
23,c1cc(-c2c[nH]c([C@@H]3COCCN3Cc3ncc[nH]3)n2)ccn1,54.7

row,Compound,INHIBITION [%]
1,O=C(c1ccnc(C2CCNCC2)c1)N1CCCC(CO)C1 (stereo not drawn),23.9
2,Cc1nnc(CN2C[C@H](NC(=O)C3CCOCC3)[C@@H](C(C)C)C2)s1,90.2
3,O=C(Nc1cccnc1)C1CN(C(=O)c2ccc3c(c2)OCO3)C1,34.6
4,CC(C)CNC(=O)[C@H]1C[C@H]2CN(C(=O)NCCc3ccccc3)C[C@@H]1O2,20.5
5,COc1cccc2c1OCC(NCCCOc1cccnc1)C2 (stereo not drawn),14
6,O=C(NCc1nncn1C1CCCCC1)C1COc2ccccc2C1 (stereo not drawn),32.4
7,COC(=O)CCC(=O)N1CCC2(CN(Cc3cccc(Cl)c3)C2)C1,57.9
8,COCCN(C)C[C@@H]1CN(C(=O)c2cccc(Cl)c2)C[C@@H]1CO,10.7
9,CC(=O)N[C@@H]1CN(C(=O)c2cccc(C(F)(F)F)c2)C[C@H]1O,-4.1
10,Cc1csc(C2NC3(CCCC3)C(=O)N2CC2CC2)n1 (stereo not drawn),43.5
11,Cc1ncc2c(c1CNC(=O)C1(C)CC1)CCNC2,14.6
12,Cc1nocc1C(=O)N1CCOC2(COCCN(CC3CC3)C2)C1 (stereo not drawn),1.7
13,CCn1cc2c(n1)CN(Cc1ccc(C)o1)CC2COCC1CC1 (stereo not drawn),63.7
14,Cc1ccc(CN(Cc2nc3c(cnn3C)c(=O)[nH]2)C2CC2)o1,15.5
15,CCN(CC)C(=O)Cn1c(-c2ccc(Cl)cc2)nc(C)c(CCO)c1=O,-21.8
16,Cc1occc1C(=O)NCc1cccnc1N(C)C,33.15
17,O=C(Cc1ccccn1)N1CCC2(CC1)CC(Oc1ccccn1)CO2 (stereo not drawn),14.2
18,CCCN1CCCN(C(=O)Nc2ccc3c(c2)OCO3)CC1,-42.1
19,CC(C)[C@H]1CN(Cc2c[nH]nn2)C[C@@H]1NC(=O)C1CCOCC1,16.3
20,CS(=O)(=O)C1(C(=O)NC2CCc3nccn3C2)CCCC1 (stereo not drawn),74.8
21,CSC1(CNc2ncc(Br)cn2)CCOCC1,45.7
22,Cc1cccc(N2CCN(C(=O)NC(C)c3nncn3C)CC2)c1 (stereo not drawn),-38.2
23,O=C(O)c1csc(S(=O)(=O)N2CCCc3ccc(F)cc32)c1,-9.67

row,Compound,INHIBITION [%]
1,O=C(O)c1cc(-c2cccs2)nc2c(Cl)cnn12,47.1
2,Cc1cccn2c(CNC(C)CCc3ccc(O)cc3)cnc12 (stereo not drawn),65.8
3,Nc1ncccc1CN1CCCn2nc(CCC(=O)NC3CC3)cc2C1,46.1
4,COC1CCN(CCNc2ncc(Br)cc2C)CC1,41.5
5,CN(C1CCN(c2ccccn2)CC1)S(=O)(=O)N1CCOCC1,55.4
6,CC(C)OC(=O)NCc1ccc(NCc2cnn(C(C)(C)C)c2)cc1,18.9
7,CC(C)COCCC(=O)NS(=O)(=O)c1ccc(Cl)s1,62.4
8,Cc1cccc(CS(=O)(=O)CC(=O)NCCCOC(C)C)c1,45
9,Cc1oc(-c2ccsc2)nc1CC(=O)NCC(=O)Nc1cn[nH]c1,33
10,CNC(=O)NC(=O)CN1CCC(c2c[nH]c3ccc(OC)cc23)CC1,15.1
11,N#Cc1cccc(OCc2ccoc2C(=O)N2CCCCCC2)c1,5.91
12,COc1ccsc1C(=O)NC1CCN(c2ccc(C#N)cc2)CC1,52.6
13,CCc1cccc(N2CCC(NC(=O)C3CCC3)CC2)c1,64.7
14,Cc1cc(NC2CCCN(Cc3ccc(F)cc3)C2)n2nc(C)cc2n1 (stereo not drawn),67.3
15,COCC1CN(Cc2ccoc2)Cc2nnn(C)c21 (stereo not drawn),-6.21
16,Cc1ccc(CNCC2Cn3nncc3CO2)s1 (stereo not drawn),54.8
17,CN(Cc1ccco1)[C@@H]1CN(C(=O)c2cnccn2)C[C@@H]2CCCO[C@@H]21,-2.17
18,CC1(C)CNC(=O)c2nc(-c3ccccc3)[nH]c2C1,18.8
19,CCC(C)(COc1ncccc1Cl)NCC(=O)Nc1ccc(Br)cn1 (stereo not drawn),36.5
20,CC(C)N(C)Cc1cc(=O)n2c(n1)CN(C(=O)c1cnccn1)CCC2,33.5
21,COCc1nc(C(=O)N2CCCC2c2ccc(OC)cc2)cs1 (stereo not drawn),46.2
22,O=C(N[C@@H]1CCN(Cc2ccc(F)cc2F)C[C@H]1O)c1cccnc1,-26.8
